Records with an inconclusive call do not appear. The source made the active and inactive calls. Unless noted, calls follow the shape of the dose curve; as a rule, active = well fitted curve in the direction sought with a large enough effect in the repeat runs; inconclusive = weak or mixed curves; inactive = no such curve, though single readings can be large; an effect the other way counts as inactive or inconclusive.
Legend:
[1] = qHTS assay to identify aromatase inhibitors - cell viability counter screen (AID 743084);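 also: cells stimulated with testosterone during compound exposure; nearly all actives have a fitted effect of over 55% in size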
[2] = target: Aryl hydrocarbon receptor (Homo sapiens) (UniProt P35869); experiment: qHTS assay to identify small molecule that activate the aryl hydrocarbon receptor (AhR) signaling pathway (AID 743085);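 also: HG2L7.5c1 human HepG2 liver cells with stably integrated DRE-driven firefly reporter; series mostly up to about 70 µM; nearly all actives have a fitted effect of over 15% in size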
Aryl hydrocarbon receptor (Homo sapiens), sequence (P35869 whole entry, looked up): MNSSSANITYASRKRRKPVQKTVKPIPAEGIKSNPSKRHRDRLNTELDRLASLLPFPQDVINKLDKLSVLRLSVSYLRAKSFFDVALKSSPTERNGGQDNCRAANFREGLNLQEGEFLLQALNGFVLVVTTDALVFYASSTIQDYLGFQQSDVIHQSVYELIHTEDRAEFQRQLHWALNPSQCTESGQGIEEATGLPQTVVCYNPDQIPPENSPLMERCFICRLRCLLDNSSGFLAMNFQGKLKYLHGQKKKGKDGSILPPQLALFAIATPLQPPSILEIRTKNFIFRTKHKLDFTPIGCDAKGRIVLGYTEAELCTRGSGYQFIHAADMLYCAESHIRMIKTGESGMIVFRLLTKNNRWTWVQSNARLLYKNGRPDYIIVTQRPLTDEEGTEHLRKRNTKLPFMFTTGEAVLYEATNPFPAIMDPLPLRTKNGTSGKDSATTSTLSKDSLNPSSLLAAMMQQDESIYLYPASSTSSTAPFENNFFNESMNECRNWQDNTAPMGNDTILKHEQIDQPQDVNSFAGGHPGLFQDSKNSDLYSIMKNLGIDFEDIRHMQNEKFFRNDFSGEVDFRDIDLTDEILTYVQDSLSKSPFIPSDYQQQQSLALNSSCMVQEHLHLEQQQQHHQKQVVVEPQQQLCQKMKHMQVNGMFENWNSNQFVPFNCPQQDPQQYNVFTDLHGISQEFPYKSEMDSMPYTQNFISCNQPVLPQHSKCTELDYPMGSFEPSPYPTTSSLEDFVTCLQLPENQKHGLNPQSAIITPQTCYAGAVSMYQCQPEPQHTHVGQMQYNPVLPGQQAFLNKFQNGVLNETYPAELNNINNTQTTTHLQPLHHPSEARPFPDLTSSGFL
Outline: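 Stably transfected human liver carcinoma cells (HG2L7.5c1; 20 DRE-firefly luciferase) were incubated 5 h, dosed, and kept 24 h at 37C. Agonism was scored from increased luciferase luminescence.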

[3] = qHTS assay to identify small molecule that activate the aryl hydrocarbon receptor (AhR) signaling pathway - cell viability counter screen (AID 743086);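 also: HepG2 liver cells carrying the AhR DRE luciferase reporter; series mostly up to about 70 µM; nearly all actives have a fitted effect of over 45% in size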
Outline: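 HepG2-AhR-luc (HG2L7.5c1) cells, 4000/well, treated 24 h at 37 C with compound; viability measured as CellTiter-Fluor fluorescence after 30 min in the same wells as the luciferase read.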

[4] = target: Peroxisome proliferator-activated receptor gamma (Homo sapiens) (UniProt P37231); experiment: qHTS assay to identify small molecule agonists of the peroxisome proliferator-activated receptor gamma (PPARg) signaling pathway (AID 743094; active = well fitted activation curve with a large enough effect in the signal ratio in the repeat runs, not every such curve was filed as active; the % refers to the signal ratio)
Peroxisome proliferator-activated receptor gamma (Homo sapiens), sequence (P37231 whole entry, looked up): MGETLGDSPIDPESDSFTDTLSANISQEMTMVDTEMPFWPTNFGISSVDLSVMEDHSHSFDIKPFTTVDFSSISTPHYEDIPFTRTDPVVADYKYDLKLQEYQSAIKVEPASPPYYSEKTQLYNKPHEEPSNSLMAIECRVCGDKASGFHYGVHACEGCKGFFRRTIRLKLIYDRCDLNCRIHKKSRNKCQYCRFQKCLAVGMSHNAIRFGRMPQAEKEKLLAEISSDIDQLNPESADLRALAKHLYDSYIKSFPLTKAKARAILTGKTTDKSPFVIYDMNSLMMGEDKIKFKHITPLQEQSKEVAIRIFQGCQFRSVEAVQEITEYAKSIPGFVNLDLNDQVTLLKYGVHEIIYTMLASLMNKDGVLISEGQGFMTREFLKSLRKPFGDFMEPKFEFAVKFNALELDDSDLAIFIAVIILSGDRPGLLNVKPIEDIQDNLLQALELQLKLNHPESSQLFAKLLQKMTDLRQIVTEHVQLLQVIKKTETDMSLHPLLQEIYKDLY
Outline: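 GeneBLAzer PPARg UAS-bla HEK293H cells carrying a stably integrated beta-lactamase reporter were pre-incubated 5 h at 37C, then exposed to compounds in DMSO for 17 h at 37C; LiveBLAzer B/G FRET substrate was added for 1 h at room temperature and fluorescence read.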

[5] = target: Peroxisome proliferator-activated receptor gamma (Homo sapiens) (UniProt P37231); experiment: qHTS assay to identify small molecule antagonists of the peroxisome proliferator-activated receptor gamma (PPARg) signaling pathway (AID 743191; calls by dose curve; also: series mostly up to about 63 µM; nearly all actives have a fitted effect of over 30% in size)
Outline: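 GeneBLAzer PPARg UAS-bla HEK293H cells, 5 h post-plating, exposed to compounds 17 h at 37C. LiveBLAzer B/G FRET substrate added for 1 h at room temperature; beta-lactamase reporter read by fluorescence intensity.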

[6] = qHTS assay to identify small molecule antagonists of the peroxisome proliferator-activated receptor gamma (PPARg) signaling pathway - cell viability counter screen (AID 743194); also: nearly all actives have a fitted effect of over 55% in size
Outline: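 Cytotoxicity counter screen in PPARg-bla HEK293H cells, same wells as reporter assay. Compounds plus 50 nM rosiglitazone (final) for 17 h at 37 C, then viability read by CellTiter-Glo luminescence.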

[7] = qHTS assay for small molecule agonists of the antioxidant response element (ARE) signaling pathway (AID 743202; active = well fitted activation curve with a large enough effect in the signal ratio in the repeat runs, not every such curve was filed as active; the % refers to the signal ratio)
Outline: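 Agonist mode reporter screen: HepG2 cells with ARE-controlled beta-lactamase are incubated with test compounds for 16 h at 37 C, and beta-lactamase activity is measured as fluorescence of cleaved B/G FRET substrate.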

[8] = qHTS assay for small molecule agonists of the antioxidant response element (ARE) signaling pathway - cell viability counter screen (AID 743203; calls by dose curve; also: nearly all actives have a fitted effect of over 55% in size)
Outline: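 CellSensor ARE-bla HepG2 cells, 2,000 per well, rested 5 hrs at 37C/5% CO2, then exposed to compound in DMSO for 16 hrs; viability read as CellTiter-Glo luminescence after 30 min at room temperature, in the reporter wells.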

[9] = qHTS assay for small molecule activators of the heat shock response signaling pathway (AID 743210; active = well fitted activation curve with a large enough effect in the signal ratio in the repeat runs, with a control signal flat, not every such curve was filed as active; the % refers to the signal ratio;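 also: HeLa cells with beta-lactamase reporter driven by heat shock elements; series mostly up to about 63 µM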)
Outline: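 Quantitative high-throughput format using an engineered HeLa line in which heat shock response elements drive beta-lactamase; after 5 h with compound, cells received a B/G FRET substrate and fluorescence was read.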

[10] = qHTS assay to identify small molecule agonists of the peroxisome proliferator-activated receptor delta (PPARd) signaling pathway - cell viability counter screen (AID 743211); also: nearly all actives have a fitted effect of over 55% in size
Outline: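 In the same wells used for beta-lactamase reporter measurement, cytotoxicity is scored by CellTiter-Glo. HEK293H PPARd-bla cells receive compound for 17 h at 37C following a 5 h settling period.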

[11] = target: Peroxisome proliferator-activated receptor delta (Homo sapiens) (UniProt Q03181); experiment: qHTS assay to identify small molecule agonists of the peroxisome proliferator-activated receptor delta (PPARd) signaling pathway (AID 743212; calls by dose curve)
Peroxisome proliferator-activated receptor delta (Homo sapiens), sequence (Q03181 whole entry, looked up): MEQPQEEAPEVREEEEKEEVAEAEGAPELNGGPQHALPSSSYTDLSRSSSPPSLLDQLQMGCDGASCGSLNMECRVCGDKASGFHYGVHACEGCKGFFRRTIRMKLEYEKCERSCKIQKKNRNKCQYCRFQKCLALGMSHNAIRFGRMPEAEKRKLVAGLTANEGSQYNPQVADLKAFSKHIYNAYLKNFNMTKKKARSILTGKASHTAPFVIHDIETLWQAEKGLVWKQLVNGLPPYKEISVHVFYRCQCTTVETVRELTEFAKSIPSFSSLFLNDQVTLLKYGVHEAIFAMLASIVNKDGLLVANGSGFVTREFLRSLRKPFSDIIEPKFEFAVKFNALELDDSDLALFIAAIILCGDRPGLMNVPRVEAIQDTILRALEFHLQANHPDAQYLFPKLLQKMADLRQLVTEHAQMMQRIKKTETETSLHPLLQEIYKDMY
Outline: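 Quantitative high-throughput agonist screen in a HEK293H beta-lactamase reporter line under UAS control. Compounds in DMSO, at 37 C. Fluorescence read after 2 h with FRET substrate at room temperature.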

[12] = qHTS assay to identify small molecule antagonists of the peroxisome proliferator-activated receptor delta (PPARd) signaling pathway - cell viability counter screen (AID 743213); also: nearly all actives have a fitted effect of over 50% in size
Outline: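 Cytotoxicity counter screen: CellTiter-Glo luminescence read 30 min after addition, in the same wells as the reporter assay. There, PPARd UAS-bla HEK293H cells (3000/well) were treated 17 h at 37 C with compound and 300 nM L165041.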

[13] = target: Peroxisome proliferator-activated receptor delta (Homo sapiens) (UniProt Q03181); experiment: qHTS assay to identify small molecule antagonists of the peroxisome proliferator-activated receptor delta (PPARd) signaling pathway (AID 743215; active = well fitted inhibition curve with a large enough effect in the signal ratio in the repeat runs, not every such curve was filed as active; the % refers to the signal ratio;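 also: cells stimulated with agonist L165041 at 300 nM final during compound exposure; series mostly up to about 62 µM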)
Outline: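 PPARd UAS-bla HEK293H cells were pre-incubated 5 h at 37 C, then given test compounds in DMSO plus agonist L165041 (300 nM final). After 17 h at 37 C, beta-lactamase FRET substrate was added; fluorescence read after 2 h at room temperature.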

[14] = qHTS assay to identify small molecule agonists of the farnesoid-X-receptor (FXR) signaling pathway - cell viability counter screen (AID 743218); also: nearly all actives have a fitted effect of over 45% in size
Outline: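 FXR-UAS-bla HEK 293T cells, plated 5 h at 37 C, were exposed to compounds for 16 h at 37 C. CellTiter-Glo was then added to the same wells as the bla readout; luminescence read after 30 min at room temperature.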

[15] = qHTS assay to identify small molecule antagonists of the farnesoid-X-receptor (FXR) signaling pathway - cell viability counter screen (AID 743221; active = well fitted cell-killing curve with a large enough effect in the repeat runs, not every such curve was filed as active; also: nearly all actives have a fitted effect of over 50% in size)
Outline: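 Here viability was scored by luminescence after CellTiter-Glo addition to wells already read for beta-lactamase. Prior treatment: compound plus CDCA (50 uM final), 16 h, 37 C, HEK 293T FXR-bla cells.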

[16] = target: Vitamin D3 receptor (Homo sapiens) (UniProt P11473); experiment: qHTS assay to identify small molecule agonists of the vitamin D receptor (VDR) signaling pathway (AID 743222; calls by dose curve)
Vitamin D3 receptor (Homo sapiens), sequence (P11473 whole entry, looked up): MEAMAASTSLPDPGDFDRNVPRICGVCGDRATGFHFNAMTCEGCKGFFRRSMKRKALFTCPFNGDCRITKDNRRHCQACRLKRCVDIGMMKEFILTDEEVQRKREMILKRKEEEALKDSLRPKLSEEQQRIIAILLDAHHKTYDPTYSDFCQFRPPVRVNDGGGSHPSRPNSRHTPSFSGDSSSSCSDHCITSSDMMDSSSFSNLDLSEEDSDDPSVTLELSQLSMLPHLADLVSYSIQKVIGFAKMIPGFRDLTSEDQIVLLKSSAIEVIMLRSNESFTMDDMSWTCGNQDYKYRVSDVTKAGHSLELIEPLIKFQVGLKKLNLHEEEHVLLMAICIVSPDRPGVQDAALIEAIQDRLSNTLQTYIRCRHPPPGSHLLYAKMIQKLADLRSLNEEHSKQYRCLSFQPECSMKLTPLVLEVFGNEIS
Outline: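 VDR-bla cells were plated 4 h at 37C/5% CO2, then exposed to compounds in DMSO for 16 h. After LiveBLAzer B/G FRET substrate addition and 2 h at room temperature, beta-lactamase reporter fluorescence was read.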

[17] = qHTS assay for small molecule activators of the heat shock response signaling pathway - cell viability counter screen (AID 743209); also: nearly all actives have a fitted effect of over 50% in size
Outline: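 CellSensor HSE-bla HeLa cells, plated overnight at 37 C/5% CO2, were exposed to compounds in DMSO for 5 h at 37 C. Viability was then read in the same wells by CellTiter-Glo luminescence after 30 min at room temperature.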

[18] = target: Bile acid receptor (Homo sapiens) (UniProt Q96RI1); experiment: qHTS assay to identify small molecule antagonists of the farnesoid-X-receptor (FXR) signaling pathway (AID 743217; active = well fitted inhibition curve with a large enough effect in the signal ratio in the repeat runs, not every such curve was filed as active; the % refers to the signal ratio)
Bile acid receptor (Homo sapiens), sequence (Q96RI1 whole entry, looked up): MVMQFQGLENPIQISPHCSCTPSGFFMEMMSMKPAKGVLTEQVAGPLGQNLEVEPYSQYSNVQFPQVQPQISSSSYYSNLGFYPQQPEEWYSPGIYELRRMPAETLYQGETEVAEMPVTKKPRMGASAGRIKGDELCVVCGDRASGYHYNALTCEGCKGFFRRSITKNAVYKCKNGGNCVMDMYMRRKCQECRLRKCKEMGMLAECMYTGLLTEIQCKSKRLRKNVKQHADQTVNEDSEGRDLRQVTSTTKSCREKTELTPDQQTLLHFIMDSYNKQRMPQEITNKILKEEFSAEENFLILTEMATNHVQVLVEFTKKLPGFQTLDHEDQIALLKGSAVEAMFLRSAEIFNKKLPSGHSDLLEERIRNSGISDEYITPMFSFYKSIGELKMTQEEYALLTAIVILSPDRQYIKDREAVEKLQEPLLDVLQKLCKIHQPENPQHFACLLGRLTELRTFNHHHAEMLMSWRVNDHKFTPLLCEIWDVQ
Outline: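 FXR-UAS-bla HEK 293T cells pre-incubated 5 h at 37 °C, then exposed to compounds with chenodeoxycholic acid (50 uM final) for 16 h at 37 °C. Beta-lactamase reporter read by LiveBLAzer B/G FRET substrate fluorescence after 2 h at room temperature.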

[19] = target: Bile acid receptor (Homo sapiens) (UniProt Q96RI1); experiment: qHTS assay to identify small molecule agonists of the farnesoid-X-receptor (FXR) signaling pathway (AID 743220; active = well fitted activation curve with a large enough effect in the signal ratio in the repeat runs, not every such curve was filed as active; the % refers to the signal ratio)
Outline: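 Beta-lactamase reporter under UAS control in GeneBLAzer FXR HEK 293T cells (5000/well) measured with LiveBLAzer FRET substrate after 2 h at room temperature. Compound exposure lasted 16 h at 37C.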

[20] = target: Vitamin D3 receptor (Homo sapiens) (UniProt P11473); experiment: qHTS assay to identify small molecule antagonists of the vitamin D receptor (VDR) signaling pathway (AID 743223; active = well fitted inhibition curve with a large enough effect in the signal ratio in the repeat runs, not every such curve was filed as active; the % refers to the signal ratio)
Outline: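 Inhibition of agonist-driven VDR signalling is scored in VDR-bla cells: 3 nM final 1alpha,25-dihydroxyvitamin D3 plus compound, 16 h at 37C, then beta-lactamase detection by FRET substrate fluorescence after 2 h.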

Measured: Potency

CC(C)N(c1ccccc1)C(C)C
not listed: [17] | [18] | [19] | [20]
inactive: all other assays above

CCCOC(OCCC)OCCC
not listed: [7] | [12]
inactive: all other assays above

CCN(C)C(=O)Oc1cccc([C@H](C)N(C)C)c1
not listed: [16] | [17] | [20]
inactive: all other assays above

COc1ccc(C2CNC(=O)C2)cc1OC1CCCC1 (stereo unspecified)
not listed: [7] | [11] | [16] | [18] | [19]
inactive: all other assays above

ClCCCl
not listed: [7] | [12] | [14] | [18] | [19]
inactive: all other assays above

CCN1CCc2nc(N)oc2CC1
not listed: [12] | [16] | [17] | [20]
inactive: all other assays above

CCCCCCCCOS(=O)(=O)O
not listed: [7] | [11] | [16] | [20]
inactive: all other assays above

O=C(O)CCSSCCC(=O)O
not listed: [7] | [11]
inactive: all other assays above

Cc1cccc(C)c1NC(=O)c1ccccc1C(=O)O
not listed: [9] | [11] | [13] | [18] | [19]
inactive: all other assays above

From PubChem BioAssay (Tox21)
